The source of these data is the supplement of paper PMC6555819.

What all share (test): PBM binding z-score (relative to random genomic background probes); higher = stronger binding; sequences stand for … in GC…GCGATTGACAGCGTAGAATGAAGG
Assay [1] concerns FXR:RXRa (NR concentration 270 nM, RXRa partner concentration 90 nM). Summed up:
(§1)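 Ligand-free nuclear receptor dimers were bound for 1 h to custom Agilent 4×180K protein-binding microarrays. Detection used antibodies against each partner (one per run). Binding z-scores rest on regression-normalized fluorescence, with random background probes as the reference.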

Assay [2] deals with LXRa:RXRa (NR concentration 270 nM, RXRa partner concentration 90 nM). Summed up: as §1
Assay [3] relates to LXRa homodimer (NR concentration 270 nM). Summed up:
as §1

Assay [4] concerns LXRb:RXRa (NR concentration 270 nM, RXRa partner concentration 90 nM). The procedure, abridged:
as §1

The subject of assay [5] is LXRb homodimer (NR concentration 270 nM). The procedure, abridged:
as §1

The test system of assay [6] is PPARa:RXRa (NR concentration 270 nM, RXRa partner concentration 90 nM). The procedure, abridged: as §1
The test system of assay [7] is PPARg:RXRa (NR concentration 180 nM, RXRa partner concentration 90 nM). Summed up: as §1
The subject of assay [8] is PPARg:RXRa 270nM:90nM, anti-RXR (NR concentration 270 nM, RXRa partner concentration 90 nM). Summed up:
as §1

The test system of assay [9] is PPARg:RXRa 30nM:10nM, anti-RXR (NR concentration 30 nM, RXRa partner concentration 10 nM). Summed up: as §1
Assay [10] deals with PPARg:RXRa 90nM:30nM, anti-RXR (NR concentration 90 nM, RXRa partner concentration 30 nM). Summed up: as §1
Assay [11] relates to PPARg:RXRa DBDmut IVT, anti-RXR (DBD mutation: RXRa K156A/R161A, NR concentration 270 nM, RXRa partner concentration 90 nM). Summed up:
as §1

The subject of assay [12] is PPARg:RXRa IVT, anti-PPARg (NR concentration 270 nM, RXRa partner concentration 90 nM). Summed up:
as §1

Assay [13] has as its system PPARg DBDmut:RXRa IVT, anti-PPARg (DBD mutation: PPARg1 K132A/R137A, NR concentration 270 nM, RXRa partner concentration 90 nM). Summed up: as §1
Assay [14] has as its system PPARg DBDmut IVT, anti-PPARg (DBD mutation: PPARg1 K132A/R137A, NR concentration 270 nM). The procedure, abridged: as §1
The subject of assay [15] is PPARg homodimer (NR concentration 180 nM). Summed up: as §1
In assay [16] the test system is PXR homodimer (NR concentration 270 nM). Summed up:
as §1

The test system of assay [17] is RARa:RXR (NR concentration 270 nM, RXRa partner concentration 90 nM). Summed up:
as §1

For assay [18], the system named is RARa homodimer (NR concentration 270 nM). The procedure, abridged:
as §1

For assay [19], the system named is RARb:RXRa (NR concentration 270 nM, RXRa partner concentration 90 nM). Summed up: as §1
The test system of assay [20] is PXR:RXRa (NR concentration 270 nM, RXRa partner concentration 90 nM). Summed up: as §1

As for GATACAGGGTCAGCTTGAGGCCAGAGTATGGAAA, the PBM binding z-score is 4.2 in [1]; 2.37 in assay [2]; -0.58 in assay [3]; 2.03 in assay [4]; -0.747 in [5]; 3.98 in assay [6]. Besides, the PBM binding z-score in assay [7] turned out to be 2.71; in assay [8] it was 2.81; in assay [9] it was 0.493; in assay [10], 1.56; in assay [11], 1.23; in [12], 2. Besides, the PBM binding z-score in assay [13] was -0.407; in [14] it was -0.636; in assay [15] it was 1.71; in assay [16], -0.346; in [17], 3.44; in assay [18] it was -0.0727. Moreover, the PBM binding z-score in assay [19] is 3.72.
As to CGAACTAGGTCAAAGGACAGTGAAAGGCGACGTA, the PBM binding z-score is 4.11 in assay [1]; 2.54 in [2]; 0.0195 in assay [3]; 1.9 in assay [4]; -0.588 in assay [5]; 5.72 in [6]. Moreover, the PBM binding z-score in [7] is 10.1; in assay [8] it was 8.6; in [9] it was 8.13; in assay [10], 9.66; in assay [11] it was 7.94; in assay [12], 8.4. Besides, the PBM binding z-score in assay [14] is 3.54; in assay [15], 2.15; in [20] it was 1.21; in assay [16], -0.123; in assay [17], 2.12; in [18], -0.0827. Moreover, the PBM binding z-score in assay [19] came out at 3.99.
As to CGAACTAGGTCACCAGGGCAGTGAAGAGGTTGGA, the PBM binding z-score in [1] was 3.67; in assay [2], 2.48; in [3] it was 0.0109; in assay [4], 1.52; in assay [5], -0.639; in assay [6] it was 5.2. Moreover, the PBM binding z-score in [7] came to 8.69; in [8], 6.86; in [9] it was 4.52; in [10], 6.42; in assay [11], 8.17; in assay [12], 8.88. Also, the PBM binding z-score in assay [14] is 0.642; in assay [15] it was 1.95; in [20] it was 1.7; in assay [16] it was -0.014; in assay [17], 2.53; in assay [18], 0.458. For the same sequence, in assay [19], the PBM binding z-score turned out to be 4.22.
On to ATCGAAAGGTCGAAGGTGAGTCTACCCACCCGAA, for which the PBM binding z-score in assay [1] is 4.39; in assay [2], 3.59; in [3], -0.0971; in [4] it was 2.87; in assay [5], 0.861; in assay [6] it was 4.78. Further, the PBM binding z-score in assay [7] amounted to 4.36; in assay [8], 5.19; in [9], 2.51; in assay [10], 4.21; in [11], 0.133; in [12] it was 2.34. Also, the PBM binding z-score was 0.449 in assay [13]; 0.43 in [14]; 1.56 in [15]; 0.264 in [16]; 4.57 in assay [17]; -0.143 in [18]. The same sequence returned a PBM binding z-score in [19] of 3.74.
As to CGAACTAGTTCACCAGGACAGTGAAGAGGTTGGA, the PBM binding z-score in assay [1] was 0.244; in assay [2] it was 0.23; in assay [3], -0.131; in assay [4] it was -0.137; in [5], -0.531; in assay [6] it was 0.836. Also, the PBM binding z-score in assay [7] was 0.543; in assay [8] it was 0.354; in [9], -0.289; in assay [10], -0.0706; in assay [11], 1.56; in assay [12] it was 1.11. For the same sequence, the PBM binding z-score was 0.126 in [14]; -0.235 in assay [15]; 0.423 in assay [20]; 0.241 in assay [16]; 0.0691 in [17]; -0.106 in [18]. For the same sequence, the PBM binding z-score in assay [19] was found to be 1.7.
For ATATGCAGGTTAGGGTCATTCAGAAAGTAGGGAA, the PBM binding z-score in assay [1] was determined as 4.84; in assay [2] it was 4.25; in assay [3] it was 0.906; in assay [4], 4.2; in assay [5] it was 0.909; in assay [6], 5.12. In addition, the PBM binding z-score in [7] worked out at 4.09; in [8] it was 4.1; in assay [9], 1.99; in [10] it was 3.4; in assay [11], 2.72; in [12] it was 3.16. Besides, the PBM binding z-score in [14] amounted to 1.24; in [15], 2.85; in [20] it was 4.28; in assay [16], 1.51; in [17] it was 4.9; in assay [18], 1.16. For the same sequence, the PBM binding z-score in assay [19] was determined as 3.4.
Take AGTCAAAGTTCAGGACGAGGTCACGTAAAGCACG: the PBM binding z-score in assay [1] is 6.35; in assay [2] it was 5.87; in assay [3], 4.71; in assay [4] it was 4.87; in assay [5] it was 0.736; in assay [6], 5.46. Besides, the PBM binding z-score stood at 6.17 in [7]; 6.26 in assay [8]; 2.76 in [9]; 4.97 in [10]; 0.746 in assay [11]; 3.73 in [12]. Besides, the PBM binding z-score in [13] was 0.593; in [14] it was 0.7; in assay [15], 5.05; in [16] it was 7.95; in [18] it was 2.01.
Regarding ATATGTAGGTTAGGGTAATTCAGAAAGTAGGGAA, the PBM binding z-score in [1] stood at 1.61; in assay [2], 1.22; in [3], 0.994; in assay [4], 1.87; in assay [5], 1.03; in assay [6], 3.31. The PBM binding z-score came out at 4.75 in assay [7]; 3.91 in assay [8]; 2.13 in assay [9]; 3.13 in assay [10]; 6.57 in assay [11]; 6.48 in assay [12]. The PBM binding z-score in assay [14] came to 2.48; in assay [15], 2.03; in assay [20], 0.958; in [16], 1.34; in assay [17], 1.34; in assay [18], 1.87. Further, the PBM binding z-score in assay [19] came out at 1.33.
